Assay results taken from publication PMC4552634, “A New Set of Chemical Starting Points with Plasmodium falciparum Transmission-Blocking Potential for Antimalarial Drug Discovery” (PLoS ONE, 2015).
Where two headings read alike, the source gives them in different places. The whole screen tested about 13,000 compounds, of which about 3,200 (25%) showed an effect of 50% or more. Some of the results follow.

Tested on: P. falciparum stage V gametocytes
Design: BacTiter-Glo ATP luminescence viability of purified stage V gametocytes in 384-well plates, per cent inhibition versus DMSO
Details: 48 h, 5 µM, inhibitor

Structure (SMILES)	% Inhibition [%]	% Inhibition (% Inhibition) [%]
CC(C)C1C(O)=C(c2ccc3ccccc3c2)C(=O)N1Cc1cccc(F)c1 (stereo not shown) [TCMDC-141811]	28.08	
CC(C)(C)OC(=O)NCc1ccc(Nc2nnc(-c3ccc(OCC(=O)NC[C@@H]4CC[C@H]5C[C@@H]4C5(C)C)c([N+](=O)[O-])c3)o2)cc1 [TCMDC-135039]	110.7	
O=C(Nc1ccccc1Cl)NC1CCC(CN2CCC(c3c[nH]c4ccccc34)CC2)CC1 (stereo not shown) [TCMDC-140196]		17.3
CN1CCC(OC(=O)c2cc3cc(-c4ccccc4)ccc3n2S(=O)(=O)c2ccccc2)CC1 [TCMDC-139104]	88.58	
Oc1ccc2nc(N3CCNCC3)nc(NCCCc3ccccc3)c2c1 [TCMDC-138362]	-3.438	
CC1(C)N=C(N)N=C(N)N1c1cccc(I)c1 [TCMDC-138037]	-1.195	
CC(C)(C)c1ccc(NC(=O)Nc2ccc(Cn3ncc(N4CCCNCC4)c(Cl)c3=O)cc2)cc1 [TCMDC-133314]	-23.28	
Cc1cc(C(=O)NC2CCN(CC3(c4ccccc4)CCCCC3)CC2)on1 [TCMDC-124832]	67.12	
FC(F)(F)c1ccc(NC(=S)NC2CCC(CN3CCC(c4c[nH]c5ccccc45)CC3)CC2)cc1 (stereo not shown) [TCMDC-140198]		109.8
Cc1ccc2nc(-c3ccc(C(=O)NC4CCN(Cc5ccccc5)CC4)s3)[nH]c2c1 [TCMDC-140399]	-1.012	
O=[N+]([O-])c1ccc2nccnc2c1 [TCMDC-123943]	28.42	
O=C(Nc1ccccc1Cl)NC1CCC(CN2CCC(c3c[nH]c4ccccc34)CC2)CC1 (stereo not shown) [TCMDC-140176]		-4.106
FC(F)(F)c1ccc(NC(=S)NC2CCC(CN3CCC(c4c[nH]c5ccccc45)CC3)CC2)cc1 (stereo not shown) [TCMDC-140178]		78.37
FC(F)(F)c1ccc2nc(-c3ccc(-c4ccc(CN5CCN(c6ccncc6)CC5)cc4)cc3)[nH]c2c1 [TCMDC-132915]	-1.262	
CC1(C)N=C(N)N=C(N)N1c1cccc(Cl)c1 [TCMDC-123960]	45.27	
CC[C@H]1CN(Cc2cccc(O)c2)CC[C@H]1CCCc1ccnc2ccc(O)cc12 [TCMDC-140337]	3.253	
CC1CCC(C[C@@H](C(=O)N[C@H](C(=O)Nc2nccs2)[C@@H](C)O)[C@H](CCC(F)(F)F)N(O)C=O)CC1 (stereo partly shown) [TCMDC-138352]	2.054	
COc1cccc(C(=O)NCc2cccs2)c1Oc1ccccc1 [TCMDC-141236]	3.513	
CN1CCCC(CN2CCN(Cc3cccc(-c4ccc(-c5nc6ccccc6[nH]5)s4)c3)CC2)C1.O=C(O)C(F)(F)F (stereo not drawn) [TCMDC-133904]	49.15	

Structure (SMILES)	% Inhibition [%]	% Inhibition (% Inhibition) [%]
O=C(/C=C/c1ccc(Cl)c(Cl)c1)NCCCCCN1CCC(NC(=O)NC2CCCCC2)CC1 [TCMDC-135700]	-41.72	
CC(CN1CCN(C)CC1)C(=O)Nc1ccc(-c2cccc(-c3nc4ccc(C(F)(F)F)cc4[nH]3)c2)cc1 (stereo not drawn) [TCMDC-137149]	40.39	
c1ccc2c(C3CCN(CCCCOc4ccc5c(c4)CCN(C4CCC4)CC5)CC3)c[nH]c2c1 [TCMDC-136242]	103	
Cc1ccc(CN2CCCN(Cc3cccc(NC(=O)c4ccc(-c5ccccc5)cc4)c3)CC2)cc1C [TCMDC-141851]	-43.17	
O=C(Nc1ccc(F)cc1)c1ccc(C(=O)NC2CCN(CC3CCCCC3)CC2)cc1 [TCMDC-136749]	-13.8	
CCCCCCN1CCCN(Cc2ccc(C(=O)Nc3cccc(CC)c3)cc2)CC1 [TCMDC-136412]	-23.63	
Cc1cccc2[nH]c(-c3cccc(-c4ccc(NC(=O)C(=O)c5cccn5C)cc4)c3)nc12 [TCMDC-136909]	70.67	
CCCc1cn2c3c(cc(C(=O)N[C@@H](Cc4ccccc4)[C@H](O)CNC4CCCCC4)cc13)N(C)S(=O)(=O)CC2 [TCMDC-135771]	15.59	
COc1ccc(-c2cccc(NC(=O)c3cccc(C#N)c3)c2)cc1CN(C)CCO [TCMDC-132625]	94.55	
COc1ccc2nc(C)cc(Nc3ccc(Oc4ccc(Cl)cc4)c(Cl)c3)c2c1 [TCMDC-123477]	-13.35	
COc1ccc(CN2CCC(CNCCc3c(Cl)cccc3Cl)CC2)cc1 [TCMDC-141345]	89.6	
O=C(Nc1cccc(-c2ccc(-c3nc4cc(C(F)(F)F)ccc4[nH]3)s2)c1)c1cccnc1 [TCMDC-136922]	0.1958	
O=C(/C=C/c1ccc(Cl)cc1)NCCCCCN1CCCN(C(=O)Nc2ccc(F)c(Cl)c2)CC1 [TCMDC-136101]	-6.119	
CCn1cc(CN2C(=O)C(c3ccccc3)(c3ccccc3)N=C2N)cn1 [TCMDC-136798]	10.89	
CCOc1cc(C(=O)Nc2ccc3nc(N4CCN(C)CC4)cc(C)c3c2)cc(OCC)c1OCC [TCMDC-123589]	-11.34	
OC(CN1CCN(c2cccc(Cl)c2)CC1)C(c1ccccc1)c1ccccc1 (stereo not shown) [TCMDC-123456]	0.2376	
CN(Cc1ccncc1)C(Cc1ccccc1)C1CCN(Cc2ccc(O)c(Cl)c2)CC1 (stereo not shown) [TCMDC-124648]	-12.77	
CCOC(=O)N/N=C/[C@H](CCc1ccccc1)NC(=O)[C@H](CC(C)C)NC(=O)c1cc2cccc(OC)c2o1 [TCMDC-135928]	10.67	
